From PubChem
A selection: hits, their analogues and other compounds. The true share with any hit is near 2.6%.
Cruzain noTriton: blocks cruzain activity in detergent-free assay; Potency, µM, most hits filed as inhibitors; purified cruzain, Z-FR-AMC fluorescence, no detergent; 200,000 compounds, 2.3% hits; further: nearly all actives have a fitted effect of over 40% in size
Target sequence (P25779 123-467 limits assumed): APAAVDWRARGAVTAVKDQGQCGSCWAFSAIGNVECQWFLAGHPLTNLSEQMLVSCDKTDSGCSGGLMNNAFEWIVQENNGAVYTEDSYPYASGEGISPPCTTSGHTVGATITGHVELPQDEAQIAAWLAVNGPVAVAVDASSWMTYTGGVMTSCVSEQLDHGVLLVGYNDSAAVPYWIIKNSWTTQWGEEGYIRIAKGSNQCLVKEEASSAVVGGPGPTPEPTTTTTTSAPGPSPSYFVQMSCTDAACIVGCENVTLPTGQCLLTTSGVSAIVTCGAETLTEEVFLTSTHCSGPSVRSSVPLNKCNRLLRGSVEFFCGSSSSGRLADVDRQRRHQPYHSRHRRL
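Detergent-free condition (0.00005% Triton X-100) in acetate buffer pH 5.5 with DTT. 1.5 nM enzyme and compound were pre-mixed 15 min, then 2 uM Z-FR-AMC substrate added; reaction progress from fluorescence change between first and third reads (60 s).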
Cruzain Triton: blocks cruzain activity in presence of Triton detergent; AID 1478; 200,000 compounds, 0.43% hits; Potency, µM, most hits filed as inhibitors; P25779; purified cruzain, Z-FR-AMC fluorescence, 0.01% Triton; further: nearly all actives have a fitted effect of over 40% in size
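Cysteine protease activity tested under reducing, mildly acidic conditions (100 mM sodium acetate pH 5.5, 5 mM DTT) plus 0.01% Triton X-100. Cruzain 1.5 nM; substrate Z-FR-AMC 2 uM; 15 min compound preincubation at room temperature.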
Of the large screens only hits and unclear results are named; the others gave an inactive call. The call rests on the fitted dose curve; in most records, active means well fitted curve in the direction sought with a large enough effect; inconclusive means small, poorly fitted or top-dose-only effect, or another doubt; inactive means no such curve, though single readings can be large; an effect the other way counts as inactive or inconclusive.

CCN1CC=C2C(C#N)=C(N)C(C#N)(C#N)C(CCc3ccccc3)C2C1 (stereo not drawn)	Cruzain noTriton 6.31µM, Cruzain Triton 14.1µM
CCc1cc(C(=O)Nc2c(C)nn(Cc3ccccc3Cl)c2C)no1	none
CCCn1c2ccccc2c2nnc(SC(CC)C(=O)Nc3sc4c(c3C#N)CCCC4)nc21 (stereo not drawn)	Cruzain noTriton 10µM
COc1cccc(Cn2c(=O)c(-c3cccc(Cl)c3)nc3cncnc32)c1	none
CN(C)S(=O)(=O)c1ccc(C(=O)Nc2nc(-c3cc4ccccc4o3)cs2)cc1	Cruzain noTriton inconclusive
Cc1ccc2ncnc(NCCCN3CCOCC3)c2c1	none
O=[N+]([O-])c1ccccc1C1Nc2cccc3cccc(c23)N1	Cruzain noTriton inconclusive
COc1ccc(/C=N/n2cc(-c3ccc(OC)cc3)nc2N)cc1	Cruzain noTriton 31.6µM
Cc1ccc(S(=O)(=O)Nc2cc3c(C(=O)OCc4ccccc4)c(C)oc3c3ccccc23)cc1	Cruzain noTriton 7.9µM
CCC(=O)N1CCN(c2nc3ccccc3s2)CC1	none
O=C(/C=C/c1ccc2c(c1)OCO2)Nc1nc2ccccc2s1	none
CCNC(=S)N/N=C/c1cn(Cc2ccccc2F)c2ccccc12	Cruzain noTriton inconclusive
Cc1cc(NC(=O)CSc2nc3cc(Cl)ccc3s2)no1	Cruzain noTriton 10µM
Cc1cc(N2CCN(S(=O)(=O)c3ccccc3)CC2)c2ccccc2n1	none
Cn1nccc1C(=O)Nc1ccn(C23CC4CC(CC(C4)C2)C3)n1	none
COc1ccc(Nc2ncc(C(=O)N3CCN(Cc4ccccc4)CC3)c3ccccc23)cc1	none
Cc1ccc(-c2nnc3c4ccccc4c(C)nn23)cc1NC(=O)c1ccccc1Cl	none
COc1ccc(C(=O)Nc2cc(C(C)C)c(O)c(S(=O)(=O)c3ccc(Cl)cc3)c2C)cc1	Cruzain noTriton inconclusive
COC(=O)C(c1ccc(OC)c(OC)c1)C1c2ccccc2C=C(C)N1C(=O)OC (stereo not drawn)	none
COc1ccc(C(C(=O)NCc2ccccc2)N(C(=O)Cn2nnc3ccccc32)c2cccc(OC)c2)cc1 (stereo not drawn)	none
CN(C)c1ccc(Sc2nnc(NC(=O)Nc3ccc(Cl)cc3Cl)s2)cc1	Cruzain noTriton 10µM
COc1cccc(Nc2ncc3nc(CCc4ccccc4)c(=O)n(CCC#N)c3n2)c1	none
O=S(=O)(Nc1nc2ccccc2nc1N1CCc2ccccc2C1)c1ccc(Cl)cc1	none
COc1cccc(-n2c(SCc3ccc(F)cc3)nc3c([nH]c4ccccc43)c2=O)c1	Cruzain noTriton 10µM
CC(=O)c1sc2c(c1C)c(=O)n(-c1ccc(Cl)cc1)c(=O)n2Cc1cc(=O)n2cc(Cl)ccc2n1	none
CCc1ccc(NC(=O)N(Cc2ccco2)C(C)c2cccs2)cc1 (stereo not drawn)	none
Cc1ccc(Cn2ccc(NC(=O)c3cc(-c4ccc(Br)cc4)on3)n2)cc1	Cruzain noTriton 4µM
O=C(NNc1nc(-c2ccccc2)c2cc(Br)ccc2n1)c1ccc(S(=O)(=O)N2CCCCC2)cc1	Cruzain noTriton 25.1µM
Cc1sc2nc(CSc3cccc(C(F)(F)F)c3)[nH]c(=O)c2c1C	Cruzain noTriton 25µM
COCCn1c(=O)c(CCc2ccccc2)nc2cnc(Nc3ccccc3)nc21	none
Cc1cc(C)cc(OCCSc2nc3ccc(NC(=O)c4cccs4)cc3s2)c1	Cruzain noTriton 20µM
Cc1nnc(SCC(=O)N2c3ccccc3CC2C)s1 (stereo not drawn)	none
NC(=O)CSc1nnc(-c2cc3ccccc3o2)n1Cc1ccccc1	Cruzain noTriton inconclusive
CCOc1cc(NC(=S)Nc2cccc(OC)c2)c(OCC)cc1NC(=O)c1ccc(C)cc1	Cruzain noTriton inconclusive
COc1ccc(Nc2oc(/C=C/c3ccc(OC)c(OC)c3)nc2C#N)cc1	none
Cc1ccc(S(=O)(=O)c2nc(-c3ccco3)oc2SCC(=O)c2ccc(Cl)cc2)cc1	Cruzain noTriton inconclusive
O=C(CCCn1c(=O)c2cccn2c2ccc(F)cc21)NCCc1ccccc1	none
COc1ccc(S(=O)(=O)Nc2ccc(F)cc2)cc1N(C)S(=O)(=O)c1ccc(Cl)cc1	Cruzain noTriton 20µM
CCOc1ccc2nc(SCC(=O)N3c4ccccc4Sc4ccccc43)sc2c1	Cruzain noTriton inconclusive
Cc1ccc2c(C(=O)CSc3ccccc3)c(C)[nH]c2c1	Cruzain noTriton 13µM
